# Laboratory results as given in the supplement of paper PMC9135407.
# Values joined by “and” are separate entries in the source; they are usually repeats but may differ in a detail not shown here. Equal entries are not always repeated. Structures can show the parent of a compound that is named as a salt. The campaign covered roughly 5,800 compounds. About 620 (11%) showed activity. The full list was thinned out, with actives kept by preference. A number with no mark means an inactive call.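 How the source made its calls: active = score above a cut-off or among the top three wells of a plate; in these data no inactive exceeds 0.85.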
# Tested on: primary human hepatic stellate cells (donor 1)
# Experiment: scaled lipid accumulation score (0 = DMSO-like, 1 = nortriptyline-like); higher = stronger HSC inactivation (lipid re-accumulation), active = hit call of the paper
# Details: 48 h
# [1] = library stock concentration: 10 mM
# [2] = library stock concentration: 3.33 mM
# [3] = library stock concentration: 1 mM
# [4] = library stock concentration: 80 uM
# [5] = library stock concentration: 400 uM
# [6] = library stock concentration: 2 mM
smiles,measurement,setting,value
S=C(Nc1ccccc1)Nc1nccs1 [1-Phenyl-3-(2-thiazolyl)-2-thiourea],scaled lipid accumulation score,[1],≤ -0.055
COc1cccc(Nc2c(C(N)=O)cnc3c(C)cc(S(=O)(=O)c4cccc(C(=O)N(C)C)c4)cc23)c1,scaled lipid accumulation score,[2],≤ 0
same,scaled lipid accumulation score,[1],≤ 0
CCCCCC(O)C=CC1C(O)CC(=O)C1CCCCCCC(=O)O (stereo not given) [8-iso Prostaglandin E1],scaled lipid accumulation score,[3],≤ 0
CCCCCC(O)C=CC1C(O)CC(=O)C1CCCCCCC(=O)O [15(R)-Prostaglandin E1],scaled lipid accumulation score,[3],≤ 0
COc1cc(C)c(Sc2cnc(NC(=O)c3ccc(CNC(C)C(C)(C)C)cc3)s2)cc1C(=O)N1CCN(C(C)=O)CC1 (stereo not given),scaled lipid accumulation score,[4],≤ -0.009
same,scaled lipid accumulation score,[5],≤ -0.009
same,scaled lipid accumulation score,[6],0.095
same,scaled lipid accumulation score,[1],0.769
COc1cc(C)c(Sc2cnc(NC(=O)c3ccc(CNC(C)C(C)C)cc3)s2)cc1C(=O)N1CCN(C(C)=O)CC1 (stereo not given) [listing 1 of 2 here],scaled lipid accumulation score,[1],0.891 (active)
COc1cc(C)c(Sc2cnc(NC(=O)c3ccc(CNC(C)C(C)C)cc3)s2)cc1C(=O)N1CCN(C(C)=O)CC1 (stereo not given) [listing 2 of 2 here],scaled lipid accumulation score,[4],0.006
same,scaled lipid accumulation score,[5],≤ 0
same,scaled lipid accumulation score,[6],0.398
CC(C(O)c1ccc(O)cc1)N1CCC(Cc2ccccc2)CC1.CC(C(O)c1ccc(O)cc1)N1CCC(Cc2ccccc2)CC1.O=C(O)C(O)C(O)C(=O)O (stereo not given) [Ifenprodil tartrate],scaled lipid accumulation score,[1],1.11 (active)
C[C@@H](CN1CCC(Cc2ccccc2)CC1)[C@@H](O)c1ccc(O)cc1 [Ro 25-6981 maleate],scaled lipid accumulation score,[1],0.284
CC(C(O)c1ccc(O)cc1)N1CCC(Cc2ccccc2)CC1 (stereo not given) [Ifenprodil Tartrate],scaled lipid accumulation score,[2],≤ 0
same,scaled lipid accumulation score,[1],0.077
CC(C(O)c1ccc(O)cc1)N1CCC(Cc2ccccc2)CC1 (stereo not given) [Ifenprodil hemitartrate],scaled lipid accumulation score,[1],0.45
CC(C(O)c1ccc(O)cc1)N1CCC(Cc2ccccc2)CC1 (stereo not given) [Ifenprodil tartrate],scaled lipid accumulation score,,0.252
CC(C(O)c1ccc(O)cc1)N1CCC(Cc2ccccc2)CC1 (stereo not given) [Ifenprodil],scaled lipid accumulation score,library stock concentration: 6.1 mM,0.223
same,scaled lipid accumulation score,library stock concentration: 9.6 mM,0.096
C[C@@H](CN1CCC(Cc2ccccc2)CC1)[C@@H](O)c1ccc(O)cc1 [Ro 25-6981 hydrochloride],scaled lipid accumulation score,[1],≤ 0
Nc1nc(=S)c2ncn([C@@H]3O[C@H](CO)[C@@H](O)[C@H]3O)c2[nH]1 [Thioguanosine],scaled lipid accumulation score,,0.076
CCCCC[C@H](O)/C=C/[C@@H]1[C@H](CCCCCCC(=O)O)[C@@H](O)C[C@H]1O [8-iso Prostaglandin F1.alpha.],scaled lipid accumulation score,[3],≤ 0
CCCCC/C=C\C/C=C\C/C=C\CCCCC(=O)O [Gamma-linolenic acid (18:3 n-6)],scaled lipid accumulation score,[3],0.024
CCCCC/C=C\C/C=C\C/C=C\CCCCC(=O)O [.gamma.-Linolenic Acid],scaled lipid accumulation score,[3],0.011
OCCOCCN1CCN(C(c2ccccc2)c2ccc(Cl)cc2)CC1 (stereo not given) [Hydroxyzine pamoate],scaled lipid accumulation score,library stock concentration: 2.6 mM,0.044
same,scaled lipid accumulation score,[1],0.142
OC(CCCN1CCCCC1)(c1ccccc1)c1ccccc1 [Diphenidol hydrochloride],scaled lipid accumulation score,,0.315
OC(CCCN1CCCCC1)(c1ccccc1)c1ccccc1 [Diphenidol HCl],scaled lipid accumulation score,[2],≤ 0
same,scaled lipid accumulation score,[1],0.007
Cl.Clc1ccc(CCCOCCCN2CCCCC2)cc1,scaled lipid accumulation score,[1],1.05 (active)
OCCOCCN1CCN(C(c2ccccc2)c2ccc(Cl)cc2)CC1 (stereo not given) [Hydroxyzine 2HCl],scaled lipid accumulation score,[2],0.1
same,scaled lipid accumulation score,[1],0.631
OCCOCCN1CCN(C(c2ccccc2)c2ccc(Cl)cc2)CC1 (stereo not given) [Hydroxyzine dihydrochloride],scaled lipid accumulation score,,0.453
CCCCC[C@H](O)/C=C/[C@@H]1[C@@H](C/C=C\CCCC(=O)NCCO)[C@@H](O)C[C@H]1O [Prostaglandin F2.alpha. Ethanolamide],scaled lipid accumulation score,[3],≤ 0
Nc1ncnc2c1ncn2[C@@H]1O[C@H](CO)C[C@@H]1O [3'-deoxydenosine],scaled lipid accumulation score,[1],≤ 0
CC(C)(C)NCC(O)c1ccc(O)c(CO)c1 (racemic) [Albuterol (+/-)],scaled lipid accumulation score,[1],0.068
CO/N=C(\C(=O)N[C@@H]1C(=O)N2C(C(=O)O)=C(CSc3nnnn3C)CS[C@H]12)c1csc(N)n1,scaled lipid accumulation score,[1],≤ 0
CC(C)=CCCC(C)(OC1OC(COC2OCC(O)C(O)C2O)C(O)C(O)C1O)C1CCC2(C)C1C(O)CC1C3(C)CCC(OC4OC(CO)C(O)C(O)C4O)C(C)(C)C3CCC12C (stereo not given) [Gynostemma Extract],scaled lipid accumulation score,[2],0.01
same,scaled lipid accumulation score,[1],≤ 0
O=C(CCCN1CCC(O)(c2ccc(Cl)cc2)CC1)c1ccc(F)cc1 [Haloperidol],scaled lipid accumulation score,,0.589
same,scaled lipid accumulation score,[2],0.302
same,scaled lipid accumulation score,library stock concentration: 5.3 mM,0.447
same,scaled lipid accumulation score,[1],0.787 and 0.814 and 0.297
